Screening data: PubChem BioAssay, The Scripps Research Institute Molecular Screening Center
Only some compounds are listed: those with a hit (about 3.1% of all), similar ones and a draw of the others.
pPAFAH inh: inhibitors of human plasma PAF acetylhydrolase (pPAFAH) | Q13093 | recombinant pPAFAH, FP-rhodamine probe fluorescence polarization | inhibition, % at 3.39 µM | 330,000 compounds, 1.5% hits;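 active = inhibition above the mean inhibition across the screen plus 3 SD, cut at about 25% in these data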;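 also: inhibitors block binding of the rhodamine activity-based probe so polarization drops; 0% = enzyme with DMSO and 100% = wells lacking pPAFAH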
Rin1 Abl inh: blocks binding of human Rin1 to Abl | TR-FRET Rin1/Abl binding, biochemical | inhibition, % at 7.35 µM | 360,000 compounds, 0.4% hits; in the data active = inhibition above about 5%, passing the limit was not always enough
PAFAH1B2 inh: PAFAH1B2 (human) inhibition; recombinant PAFAH1B2, FP-rhodamine activity probe, fluorescence polarization; inhibition, % at 3.39 µM; 340,000 compounds, 1.2% hits; AID 492953;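 active = inhibition above the mean of all tested compounds plus 3 SD, cut at about 24% in these data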;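 also: 0% = enzyme with DMSO and 100% = wells lacking PAFAH1B2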
Target sequence (P68402 whole entry, looked up): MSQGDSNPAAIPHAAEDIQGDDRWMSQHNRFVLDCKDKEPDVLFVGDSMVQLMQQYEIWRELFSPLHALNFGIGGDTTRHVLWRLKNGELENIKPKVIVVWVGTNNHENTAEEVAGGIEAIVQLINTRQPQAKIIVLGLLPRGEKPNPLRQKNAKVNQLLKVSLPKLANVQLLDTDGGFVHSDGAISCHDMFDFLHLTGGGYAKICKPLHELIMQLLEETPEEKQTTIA
PAFAH1B3 FP inh: inhibitors of human PAFAH1B3; Q15102; recombinant PAFAH1B3, FP-rhodamine probe, fluorescence polarization; inhibition, % at 3.39 µM; 340,000 compounds, 0.28% hits;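 active = inhibition above the screen-wide average of all tested compounds plus 3 SD, cut at about 25% in these data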;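 also: 0% = enzyme with DMSO only and 100% = wells lacking PAFAH1B3 protein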
Target sequence (Q15102 whole entry, looked up): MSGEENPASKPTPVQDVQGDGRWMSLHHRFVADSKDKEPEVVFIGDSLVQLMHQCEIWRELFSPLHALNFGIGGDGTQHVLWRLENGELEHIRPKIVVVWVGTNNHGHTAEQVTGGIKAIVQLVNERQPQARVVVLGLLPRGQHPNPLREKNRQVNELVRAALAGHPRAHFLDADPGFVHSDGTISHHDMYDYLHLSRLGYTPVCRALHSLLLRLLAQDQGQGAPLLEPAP
E coli Lon inh: inhibitors of E. coli Lon protease. P0A9M0. purified E. coli Lon protease, fluorescence polarization. inhibition, % at 7.94 µM. 360,000 compounds, 0.42% hits. AID 602123; in the data active = inhibition above about 13%, passing the limit was not always enough;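 also: 0% = enzyme with probe and DMSO and 100% = no enzyme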
PAFAH2 FP inh: inhibitors of human PAFAH2; 340,000 compounds, 0.99% hits; Q99487; inhibition, % at 3.39 µM; recombinant PAFAH2, FP-rhodamine activity probe, fluorescence polarization;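 active = inhibition above the mean over all tested compounds plus 3 SD, cut at about 30% in these data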;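 also: inhibitors block probe labeling of enzyme so polarization drops; 0% = enzyme with DMSO and 100% = wells lacking PAFAH2 protein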
pPAFAH FP conf: pPAFAH (human) inhibition, confirmed; shares compounds with pPAFAH inh; recombinant pPAFAH, FP-Rh probe fluorescence polarization; inhibition, % at 3.39 µM; 2,300 compounds, 72% hits; AID 463230;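 active = mean inhibition of the triplicate above the hit cutoff set for the earlier primary screen, cut at about 25% in these data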;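 also: 0% = enzyme with DMSO and 100% = wells lacking pPAFAH enzyme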
PAFAH2 FP conf: PAFAH2 (human) inhibition, confirmed; recombinant PAFAH2, FP-rhodamine activity probe, fluorescence polarization; inhibition, % at 3.39 µM; shares compounds with PAFAH2 FP inh; 2,300 compounds, 65% hits;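 active = mean inhibition over three repeats above a set limit taken from the earlier primary screen, cut at about 30% in these data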;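 also: inhibitor blocks binding of rhodamine activity probe so polarization falls; 0% = enzyme with DMSO and 100% = wells lacking PAFAH2 protein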
Rin1 Abl conf: confirmation of inhibitors of human Rin1-Abl interaction. shares compounds with Rin1 Abl inh. AID 602124. 1,300 compounds, 49% hits. TR-FRET Rin1-Abl binding, purified proteins. inhibition, % at 7.35 µM
GFP quencher: quenches GFP fluorescence, counter-screen for Rin1-Abl inhibitors; shares compounds with Rin1 Abl inh; inhibitors/quenchers counterscreen; inhibition, % at 6.75 µM; 1,300 compounds, 8.5% hits;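 also: ABL1-eGFP fusion protein alone without its partner RIN1-SBP; 0% = protein with vehicle and 100% = wells lacking protein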
eLon confirm: E. coli Lon inhibition confirmation. shares compounds with E coli Lon inh. purified E. coli Lon, fluorescence polarization. inhibition, % at 7.94 µM. 1,400 compounds, 31% hits; in the data active = inhibition above about 16%;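 also: 0% = enzyme with probe and DMSO and 100% = no enzyme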
Numbers without * were called inactive; nt = not tested or not shown; + = active, no number. Rule as the data show it, unless noted: active = inhibition above about 6.5%; inactive = the rest.

SMILES	pPAFAH inh	Rin1 Abl inh	PAFAH1B2 inh	PAFAH1B3 FP inh	E coli Lon inh	PAFAH2 FP inh	pPAFAH FP conf	eLon confirm	others
COc1cccc(-c2cnc(C(O)c3cc(C)cc(C)c3)[nH]2)c1 (configuration not stated)	nt	4	nt	nt	-5	nt	nt	nt
COc1ccc2c(c1O)-c1ccccc1CCN(C)C2	-5	-3	6	3	-5	12	nt	nt
COc1ccc(C(c2oc(CO)cc(=O)c2O)c2oc(CO)cc(=O)c2O)cc1OC	-1	-1	4	4	-3	1	nt	nt
COc1cccc2c1C(=O)c1c(O)c3c(c(O)c1C2=O)C[C@@](O)(C(=O)CO)C[C@@H]3O[C@H]1C[C@H](N)[C@H](O)[C@H](C)O1	58*	-24	41*	19	+	46*	45*	+
CCNc1cc(O)ccc1C	75*	1	14	15	117*	26	12	89*
Cc1cccc(NC(=O)CSc2nnc(-c3ccco3)c(-c3ccco3)n2)c1	nt	7	7	10	8	25	nt	nt
COc1cc(F)ccc1-c1csc(C(C)(O)c2ccccc2)n1 (configuration not stated)	nt	-2	nt	nt	-2	nt	nt	nt
CC(C)(C)c1ccc(OCc2ccc(C(=O)N/N=C/c3ccc(O)c(O)c3)cc2)cc1	43*	8.2*	-8	17	-4	2	74*	nt	Rin1 Abl conf=8.8*;GFP quencher=2
N#CCCN(CCC#N)C(=O)C1c2ccccc2Oc2ccccc21	65*	3	21	18	+	27	2	7
O=S(=O)(Nc1c(O)ccc2ccccc12)c1cccc2ccccc12	12	-2	6	20	12	32*	nt	nt	PAFAH2 FP conf=16
CCOC(=O)C1=CN(Cc2cccc(-c3ccc(F)cc3)c2)S(=O)(=O)N(C)C1C (configuration not stated)	0	1	0	5	-10	-1	nt	nt
CCC(C)c1ccc(OCc2ccc(C(=O)OC)o2)cc1 (configuration not stated)	2	2	5	17	-6	2	nt	nt
CC(=O)N1C[C@H]2CON(C)[C@H]2C[C@H]1c1ccc(-c2ccc(C#N)cc2)cc1	nt	-1	nt	nt	-5	nt	nt	nt
O=C(COc1ccccc1C(=O)N/N=C\c1ccc(O)c(O)c1)N/N=C/c1ccc(O)c(O)c1	62*	28*	12	0	5	42*	80*	nt	Rin1 Abl conf=38*;GFP quencher=12*
N#CCCN(C(=O)COC(=O)Cc1c[nH]c2ccccc12)c1ccccc1	8	-6	6	14	0	-3	nt	nt
Nc1ccc2c(c1)-c1ccccc1S(=O)(=O)N2	65*	-1	5	21	17*	23	8	-13
CCN1C(=O)N(C)C(N(O)C(=O)NC)C1(C)C (configuration not stated)	-1	2	3	7	-14	56*	nt	nt	PAFAH2 FP conf=-5
O=C(Nc1ccc(N2CCN(C(=O)c3ccc(Cl)cc3)CC2)cc1)c1cccnc1	7	-7	0	0	-5	1	nt	nt
O=c1[nH]nc(CNc2ccc(O)cc2)c2ccccc12	59*	2	8	17	51*	15	-6	-11
O=C(OCc1ccccc1)N1CCC2CC1c1ccc(/C=C/CCCCl)cc12 (configuration not stated)	nt	3	nt	nt	-4	nt	nt	nt
O=c1[nH]nc(CNc2ccc(OC(F)(F)F)cc2)c2ccccc12	3	-1	1	3	0	-2	nt	nt
O=C(N/N=C/c1ccc(OCc2ccc(F)cc2)cc1)c1ccccc1	0	3	0	9	-5	-6	nt	nt
Oc1ccc(/C=N/N=C(c2ccccc2)c2ccccc2)c(O)c1O	59*	21*	1	21	-13	3	83*	nt	Rin1 Abl conf=41*;GFP quencher=16*
O=C(NCCO)c1ccc2nc(-c3ccco3)c(-c3ccco3)nc2c1	39*	10.0*	19	40*	18	31*	11	nt	Rin1 Abl conf=4;GFP quencher=14*
Cc1cccc(NC(=O)CSc2nnc(-c3ccco3)c(-c3ccco3)n2)c1C	35*	0	12	5	89*	41*	21	2
SMILES	pPAFAH inh	Rin1 Abl inh	PAFAH1B2 inh	PAFAH1B3 FP inh	E coli Lon inh	PAFAH2 FP inh	pPAFAH FP conf	eLon confirm	others
C/C(=C\C(=O)c1cccnc1)Nc1ccc(O)cc1	38*	-2	0	3	22*	-3	-4	8
O=C(N/N=C/c1cc([N+](=O)[O-])ccc1O)C1CCCCC1	8	-2	9	7	7	59*	nt	nt	PAFAH2 FP conf=41*
Cn1c(=O)c(Nc2ccc(O)cc2)c2c3c(cccc31)C(=O)c1ccccc1-2	41*	-4	10	22	+	15	40*	121*
CN1C(=O)NC(c2ccccc2[N+](=O)[O-])C2=C1CCCC2=O (configuration not stated)	72*	-7	49*	58*	+	67*	17	+
N=C1CCC(=N)c2c1c(O)c1ccccc1c2O	64*	-3	39*	44*	29*	69*	41*	44*
O=c1c2ccccc2nc(COc2ccccc2)n1/N=C/c1ccc(O)c(O)c1	22	-3	4	11	-14	30*	nt	nt	PAFAH2 FP conf=24
O=C1CCn2c1c(O)c1ccccc1c2=O	nt	4	4	8	37	12	nt	nt
CC(=O)c1ccc(S(=O)(=O)NC2CC(=O)N(c3ccc(Cl)cc3)C2)cc1 (configuration not stated)	6	1	9	7	-12	-5	nt	nt
Cc1ccc(N2C(=O)CC(Sc3ccccc3C(=O)O)C2=O)cc1 (configuration not stated)	4	0	0	2	-12	92*	nt	nt	PAFAH2 FP conf=-8
Nc1scc2c(C(=O)N/N=C/c3ccc(Cl)cc3)nn(-c3ccccc3)c(=O)c12	35*	5	3	10	15*	4	11	17*
Cc1ccc(C)c(NS(=O)(=O)c2cc(C(=O)NCc3ccncc3)ccc2C)c1	11	6	2	-3	-5	2	nt	nt
CNS(=O)(=O)c1ccc(CNC[C@H]2O[C@@H](n3cnc(C(N)=O)n3)[C@H](O)[C@@H]2O)cc1	nt	-4	3	5	-3	3	nt	nt
